Assay in all cases: PBM binding z-score (relative to random genomic background probes); higher = stronger binding; sequences stand for … in GC…GCGATTGACAGCGTAGAATGAAGG
Assay [1] concerns RARb homodimer (NR concentration 270 nM). An outline of the steps: (§1)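 Binding z-scores were set against random background probes. The data came from custom Agilent 4×180K protein-binding microarrays carrying double-stranded probes with 34-nt variable regions, incubated 1 h with ligand-free nuclear receptor dimers. Partner-specific antibodies detected binding, and scanned fluorescence was regression-normalized.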

The subject of assay [2] is RARg:RXRa (NR concentration 270 nM, RXRa partner concentration 90 nM). An outline of the steps: as §1
Assay [3] relates to RARg homodimer (NR concentration 270 nM). Put shortly: as §1
Assay [4] has as its system RXRa DBDmut IVT, anti-RXR (DBD mutation: RXRa K156A/R161A, NR concentration 90 nM). Put shortly: as §1
The test system of assay [5] is RXRa homodimer (NR concentration 180 nM). An outline of the steps: as §1
The subject of assay [6] is THRa:RXRa (NR concentration 90 nM, RXRa partner concentration 90 nM). An outline of the steps:
as §1

For assay [7], the system named is THRa homodimer (NR concentration 90 nM). Put shortly: as §1
The test system of assay [8] is VDR:RXRa (NR concentration 270 nM, RXRa partner concentration 90 nM). An outline of the steps: as §1
For assay [9], the system named is VDR homodimer (NR concentration 270 nM). Put shortly: as §1

Consider GCTTGTTGATCAAGGTTAAGAAAGACTAAGCTAA, for which the PBM binding z-score came to 0.2 in assay [1]; 0.237 in assay [2]; 0.0786 in [3]; 0.0866 in [4]; 0.387 in assay [5]; 1.23 in assay [6]. In addition, the PBM binding z-score in assay [7] was -0.213; in assay [8], 0.122; in [9], -0.369.

Regarding GTACGAAGGTGAATAGGTCGTTGATGAGTAGGCG, the PBM binding z-score in [1] was 1.82; in assay [2] it was 2.78; in assay [3], 1.4; in assay [4], -0.12; in assay [5], 1.81; in assay [6], 0.742. For the same sequence, the PBM binding z-score in [7] was -0.401; in [8], 0.73; in assay [9], 0.0149.

In the case of TAGCCTAGGTCATGGGCCAGTATTCCACGCGAAC, the PBM binding z-score in assay [1] is 2.79; in assay [2], 4.27; in assay [3], 4.6; in assay [4], 0.71; in assay [5], 3.8; in assay [6], 2.99. In addition, the values for the PBM binding z-score in assay [7], in assay [8] and in assay [9] were 1.33, 2.09 and 0.208, respectively.

Regarding CCTAGCAGGCCAATCTGGGACACTCAAGGCTTGA, the PBM binding z-score is -0.286 in assay [1]; -0.31 in assay [2]; 0.0826 in assay [3]; -0.25 in [4]; -0.458 in assay [5]; 3.08 in assay [6]. Moreover, the PBM binding z-score in [7] was -0.247; in assay [8], -0.61; in assay [9], -0.728.

Regarding ACTCGGAGGACCAAGGTCAGAGCTACGCCAGTGA, the PBM binding z-score is 2.9 in [1]; 2.35 in [2]; 2.61 in assay [3]; 0.197 in [4]; 2.03 in [5]; 2.44 in assay [6]. Also, the PBM binding z-score came to 1.17 in assay [7], 1.34 in assay [8] and 0.899 in assay [9].

Regarding CCTGCTACGTCATGGTCAGCTAATCTACAGTATG, the PBM binding z-score is -0.0724 in assay [1]; 0.00255 in [2]; -0.0549 in assay [3]; 0.43 in assay [4]; -0.184 in assay [5]; -0.381 in assay [6]. The PBM binding z-score in [7] is -0.695; in assay [8], -0.408; in assay [9], -0.512.

Regarding CGAACTAGGTCAGAACCGGACAGTGAAGGATGAT, the PBM binding z-score in assay [1] was 1.76; in assay [2], 2.4; in [3], 3.3; in assay [4], 0.258; in [5] it was 1.12; in assay [6], 1.72. For the same sequence, the PBM binding z-score was 0.00608 in [7], 0.264 in assay [8] and -0.191 in assay [9].

On to TCTTGTAGATCAGAGGTTAAGAAAGCCGAAGCCT, for which the PBM binding z-score in [1] was 0.579; in assay [2] it was 0.522; in assay [3], 0.221; in assay [4], 0.653; in [5] it was 1.5; in [6], 0.868. Also, the PBM binding z-score is -0.337 in [7], 0.673 in assay [8] and 0.103 in assay [9].

For the sequence TAGGCTAGGTCATTGGGCCAGTATAGTACGCATC, the PBM binding z-score in [1] came to 2.94; in [2] it was 3.67; in assay [3] it was 4.61; in [4], 1.54; in assay [5] it was 2.5; in assay [6] it was 2.54. Besides, the PBM binding z-score in assay [7] came to 0.641; in assay [8] it was 2.03; in assay [9], 1.09.

As for ACTATTAGTAGACTTAGGGCAACCGATACGACGC, the PBM binding z-score in [1] turned out to be 0.674; in assay [2], 0.363; in assay [3], 0.941; in [4] it was 0.409; in assay [5], 0.292; in assay [6] it was 0.596. Also, the PBM binding z-score in assay [7] is 0.558; in assay [8], -0.00967; in assay [9] it was 0.227.

As for TCATATAGTTAAACAGGTGAAAGTCCGTAAGTTA, the PBM binding z-score in [1] worked out at 0.84; in assay [2], 0.464; in assay [3], 0.347; in [4], 1.57; in [5], 1.04; in assay [6], 0.679. Also, the PBM binding z-score in assay [7] amounted to 0.485; in assay [8], 1.21; in [9], 0.667.

Consider CGAACGAGGGCATGAGTAGATAGCAAATGCCGAT, for which the PBM binding z-score in assay [1] was 0.586; in assay [2], 1.22; in assay [3], 1.57; in assay [4], 2.03; in [5], 0.713; in assay [6], 0.742. The PBM binding z-score is -0.437 in assay [7], 0.5 in [8] and 0.55 in assay [9].

Consider TGTCAAAGTTCAAAGGTACCGTAAGTATCCACAC, for which the PBM binding z-score in assay [1] was determined as 4; in assay [2], 5.69; in [3], 5.77; in assay [4], 4.44; in [5], 5.81; in assay [6] it was 2.65. The PBM binding z-score in assay [7] is -0.264; in [8], 4.41; in assay [9] it was 4.24.

The record behind these values is the supplement of paper PMC6555819.
